High-throughput results deposited in PubChem by National Center for Advancing Translational Sciences (NCATS).
A selection: hits, their analogues and other compounds. The true share with any hit is near 8%.
KB-V1 MDR tox: KB-V1 MDR subline cytotoxicity; KB-V1 MDR cells viability, CellTiter-Glo, 72 h; Potency, µM (top dose mostly 46.1 µM), most hits filed as cytotoxic; actives 3.4% (n = 400,000); note: % is set by controls: 0 for no effect and ±100 for the full control effect; nearly all actives have a fitted effect of over 60% in size
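KB-V1, DMEM (no phenol red) + 10% FBS; cpd pin-transferred, titration series; 72 h, 37 degrees C; CellTiter-Glo, luminescence. Data normalized, curve-fit.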
SW480 rerep: DNA re-replication induction in SW480 cells. SW480 DNA re-replication, Hoechst DNA content imaging, 48 h. Potency, µM (top dose mostly 46.1 µM), for inactives: at the top dose re-replication activation, actives largely listed as activators. actives 1.8% (n = 340,000). AID 624297; note: % of control where 0% means no effect; nearly all actives have a fitted effect of over 55% in size
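Readout is total intensity of Hoechst-stained nuclei, excited at 405 nm and collected at 500-530 nm. Compound treatment lasted 48 hr at 37 C in 5% CO2 before staining.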
KB-3-1 tox: kills parental KB-3-1 adenocarcinoma cells; KB-3-1 viability, CellTiter-Glo ATP luminescence, 72 h; Potency, µM (highest dose often 46.1 µM), usual class: cytotoxic; actives 1.4% (n = 400,000); note: % is set by controls: 0 for no effect and ±100 for the full control effect; nearly all actives have a fitted effect of over 60% in size
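Cytotoxicity in the drug-sensitive parental line KB-3-1 was scored as loss of CellTiter-Glo luminescence following 72 h incubation with compound. Values come from curve fitting of normalized concentration-response data.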
HT1080 IDH1KD tx: toxicity to HT-1080 IDH1 knockdown cells (counter line). actives 2% (n = 360,000). HT-1080 IDH1 knockdown viability, ATP luminescence, 48 h. Potency, µM (series often up to 46.1 µM), for the others: top-dose activity, negative = toxicity, most hits filed as cytotoxic;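 note: 0% = DMSO wells and -100% = cell-free medium wells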
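Luminescent ATP read-out (CellTiter-Glo, 10 min at room temperature) after 48 h compound exposure at 37 °C gave viability of IDH1-knockdown HT-1080 cells. Activity was normalised to DMSO and cell-free wells, then fitted as concentration-response curves.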
HT1080-NT tox: kills 2HG-producing HT-1080-NT fibrosarcoma cells; HT-1080-NT fibrosarcoma viability, CellTiter-Glo ATP luminescence, 48 h; Potency, µM (titrated, usually from 46.1 µM), for the others: top-dose activity, negative = less viability, most hits filed as cytotoxic; actives 1.6% (n = 360,000);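 note: NT is the 2HG producing partner of a matched IDH1 knockdown line; 0% = DMSO-treated cells and -100% = media-only wells without cells; nearly all actives have a fitted effect of over 55% in size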
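Toxicity toward the 2HG-producing NT line was scored as %Activity, normalised to DMSO and no-cell wells, from CellTiter-Glo luminescence after 48 hours' treatment.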
MCF10A rerep: DNA re-replication induction in MCF 10a cells. Potency, µM (doses to about 46.1 µM), without a hit: top-dose activity, positive = re-replication, actives largely listed as activators. MCF 10A DNA re-replication, Hoechst nuclear intensity, 48 h. AID 624296. actives 2.9% (n = 350,000); note: % of control where 0% means no effect; nearly all actives have a fitted effect of over 50% in size
* hit, by the source's call; ! = not confirmed by another sample; [ ] = another dose, or the depositor's remark. Calls come from the whole dose curve; as a rule, active = well fitted curve in the direction sought with a large enough effect; inconclusive = small, poorly fitted or top-dose-only effect, or another doubt; inactive = no such curve, though single readings can be large; an effect the other way counts as inactive or inconclusive. Potency is the fitted concentration of half-maximal effect.

For CCOC(=O)/C(C#N)=C1/SC(CC)C(=O)N1c1ccc(Br)cc1 (stereo not drawn) the results were KB-V1 MDR tox 8.2µM*, SW480 rerep -13%, KB-3-1 tox inactive, HT1080 IDH1KD tx 14%, HT1080-NT tox -2% and MCF10A rerep 7%.
CCOC(=O)C1=C(C)N=c2sc(=Cc3cc(Cl)c(OCC(=O)O)c(Cl)c3)c(=O)n2C1c1cccc(OC)c1 (stereo not drawn) was read as KB-V1 MDR tox inactive, KB-3-1 tox inactive, HT1080 IDH1KD tx 21µM* and HT1080-NT tox 26µM*.
O=C(c1cc(C(=O)NCCc2ccccc2)c(=O)n(CCc2ccccc2)c1)c1cc(Cl)ccc1O was read as KB-V1 MDR tox 2.3µM*, SW480 rerep 8%, KB-3-1 tox inconclusive, HT1080 IDH1KD tx inconclusive, HT1080-NT tox -15% and MCF10A rerep 12%.
For CCNc1nc(C)c2cc(Br)c(=O)n(CC)c2n1 the results were KB-V1 MDR tox 6.5µM*, SW480 rerep -1%, KB-3-1 tox inconclusive, HT1080 IDH1KD tx 2.1µM*, HT1080-NT tox 2.9µM* and MCF10A rerep inconclusive.
Cc1ccc(SC[C@H](C)CN2CC[C@H](C)CCC2=O)cc1 was read as KB-V1 MDR tox 18µM*!, SW480 rerep inconclusive, KB-3-1 tox inconclusive, HT1080 IDH1KD tx 7%, HT1080-NT tox -1% and MCF10A rerep inconclusive.
`Cc1ccc(-c2cc(-c3cccc(F)c3)n[nH]2)c(O)c1` gave KB-V1 MDR tox inactive, SW480 rerep 9%, KB-3-1 tox inactive, HT1080 IDH1KD tx inconclusive, HT1080-NT tox inconclusive and MCF10A rerep inconclusive.
`Cn1c2c(c(=O)n(C)c1=O)C(c1cccc(O)c1)CC(=O)N2` (stereo not drawn) gave KB-V1 MDR tox inconclusive and KB-3-1 tox inactive.
For CCCCSc1nc2c([nH]1)c(=S)n(C)c(=O)n2C the results were KB-V1 MDR tox 1.5µM*, SW480 rerep inconclusive, KB-3-1 tox 7.3µM*, HT1080 IDH1KD tx 9%, HT1080-NT tox 2% and MCF10A rerep inconclusive.
`CCCCn1c(N)c(N(Cc2ccccc2OC)C(=O)c2ccc([N+](=O)[O-])s2)c(=O)[nH]c1=O` gave KB-V1 MDR tox inactive, SW480 rerep 21µM*, KB-3-1 tox inconclusive, HT1080 IDH1KD tx -10%, HT1080-NT tox -18% and MCF10A rerep inconclusive.
Screening CCn1nc([N+](=O)[O-])c(C(C#N)c2nc3cc(C(F)(F)F)ccc3s2)c(Cl)c1=O (stereo not drawn) returned KB-V1 MDR tox inconclusive, SW480 rerep 4.6µM*, KB-3-1 tox 15µM*, HT1080 IDH1KD tx 0.32µM*, HT1080-NT tox 0.63µM* and MCF10A rerep 29%.
`Cc1nn(Cc2ccc(Cl)cc2)c(C)c1NC(=O)Cn1nc([N+](=O)[O-])c(Cl)c1C` gave KB-V1 MDR tox inactive, SW480 rerep 7%, KB-3-1 tox inconclusive, HT1080 IDH1KD tx -25%, HT1080-NT tox inconclusive and MCF10A rerep inconclusive.
Screening O=C(CN1C(=O)c2ccccc2S1(=O)=O)NC1CCCCCC1 returned KB-V1 MDR tox inconclusive, SW480 rerep 1%, KB-3-1 tox inactive, HT1080 IDH1KD tx 0%, HT1080-NT tox inconclusive and MCF10A rerep 8%.
Screening N/C(=N\S(=O)(=O)c1cccs1)c1ccccc1 returned KB-V1 MDR tox inactive, SW480 rerep -2%, KB-3-1 tox inactive, HT1080 IDH1KD tx -4%, HT1080-NT tox -2% and MCF10A rerep -1%.
For CN(Cc1ccccc1)S(=O)(=O)c1ccc(NC(=O)C2CCCCC2C(=O)O)cc1 (stereo not drawn) the results were KB-V1 MDR tox 21µM*, SW480 rerep -9%, KB-3-1 tox inactive, HT1080 IDH1KD tx 0%, HT1080-NT tox -4% and MCF10A rerep 14%.
Screening COc1cccc(N2CCN(C(=O)c3cccc(NC(=O)c4nsc5ccccc45)c3)CC2)c1 returned KB-V1 MDR tox inactive and KB-3-1 tox inactive.
For CCn1c(SCC(=O)NC2CC2)nnc1C(C)Oc1ccccc1 (stereo not drawn) the results were KB-V1 MDR tox inactive, SW480 rerep 21µM*, KB-3-1 tox inactive, HT1080 IDH1KD tx 12%, HT1080-NT tox -3% and MCF10A rerep 2%.
Screening Cc1ccc(Cl)cc1N1CCN(S(=O)(=O)c2ccc3[nH]c(=O)ccc3c2)CC1 returned KB-V1 MDR tox inactive, SW480 rerep 1%, KB-3-1 tox inactive, HT1080 IDH1KD tx inconclusive, HT1080-NT tox inconclusive and MCF10A rerep 23µM*.
CCOC(=O)CSC1=C(C#N)C(c2ccccc2OC)CC(=O)N1 (stereo not drawn) was read as KB-V1 MDR tox inconclusive, SW480 rerep 18µM*, KB-3-1 tox inconclusive, HT1080 IDH1KD tx 18µM*, HT1080-NT tox inconclusive and MCF10A rerep 5.2µM*.
Screening CN(c1nnc(NC(=O)Nc2ccccc2C(F)(F)F)s1)C1CCCCC1 returned KB-V1 MDR tox inactive and KB-3-1 tox inactive.
`Fc1ccccc1/C=C1\CCCC2=C1Nc1nnnn1C2c1ccccc1F` (stereo not drawn) gave KB-V1 MDR tox inactive, SW480 rerep 16%, KB-3-1 tox inactive, HT1080 IDH1KD tx 10µM*, HT1080-NT tox 13µM* and MCF10A rerep inconclusive.
`COc1ccc(Cn2c(C3CCCCC3)nc3c(c(=O)c4ccccc4n3C)c2=O)cc1` gave KB-V1 MDR tox inconclusive, SW480 rerep -4%, KB-3-1 tox inactive, HT1080 IDH1KD tx 6%, HT1080-NT tox 3% and MCF10A rerep -2%.
Screening Cc1cccc(-n2c(SCc3ccc(C#N)cc3)nnc2-c2c[nH]c3ccccc23)c1 returned KB-V1 MDR tox 3.3µM*, SW480 rerep 18%, KB-3-1 tox inconclusive, HT1080 IDH1KD tx inconclusive, HT1080-NT tox inconclusive and MCF10A rerep 25%.
COc1cc2c(cc1OC)C(COc1ccc3c(C)cc(=O)oc3c1)N(C(=O)Cc1ccccc1)CC2 (stereo not drawn) was read as KB-V1 MDR tox inactive and KB-3-1 tox inactive.
COc1ccc(C(=O)OCc2cc(=O)n3nc(-c4cccs4)sc3n2)cc1 was read as KB-V1 MDR tox inactive and KB-3-1 tox inactive.
N#CCC1c2ccccc2CCN1C(=O)Nc1cccc(Cl)c1 (stereo not drawn) was read as KB-V1 MDR tox 16µM*, SW480 rerep -7%, KB-3-1 tox inactive, HT1080 IDH1KD tx inconclusive, HT1080-NT tox -14% and MCF10A rerep 4%.
For C=CCC[C@@H](Cc1ccc(F)cc1)C(=O)OC[C@H](Cc1c[nH]c2ccccc12)NC(=O)[C@@H](CC=C)CC(=O)N[C@H](CO)Cc1ccccc1 the results were KB-V1 MDR tox inconclusive, SW480 rerep 3.7µM*, KB-3-1 tox inactive, HT1080 IDH1KD tx -27%, HT1080-NT tox -20% and MCF10A rerep 21%.
Screening Cc1ccc(-c2cc(C(=O)N3CCCc4ccccc43)c3ccccc3n2)cc1 returned KB-V1 MDR tox 23µM*, SW480 rerep inconclusive, KB-3-1 tox inconclusive, HT1080 IDH1KD tx -1%, HT1080-NT tox -3% and MCF10A rerep 21µM*.
